From ChEMBL document CHEMBL3988442, “University of Dundee, Small-Polar-MMV Screening Library” (2021) come the findings set out here.

The campaign covered roughly 69,000 compounds. About 420 (0.61%) showed an effect of 50% or more. The full list was thinned out, with strong results kept by preference.

The target of this assay is T1, Histidine--tRNA ligase (Leishmania infantum) (UniProt A4I591).
T1 sequence (whole entry): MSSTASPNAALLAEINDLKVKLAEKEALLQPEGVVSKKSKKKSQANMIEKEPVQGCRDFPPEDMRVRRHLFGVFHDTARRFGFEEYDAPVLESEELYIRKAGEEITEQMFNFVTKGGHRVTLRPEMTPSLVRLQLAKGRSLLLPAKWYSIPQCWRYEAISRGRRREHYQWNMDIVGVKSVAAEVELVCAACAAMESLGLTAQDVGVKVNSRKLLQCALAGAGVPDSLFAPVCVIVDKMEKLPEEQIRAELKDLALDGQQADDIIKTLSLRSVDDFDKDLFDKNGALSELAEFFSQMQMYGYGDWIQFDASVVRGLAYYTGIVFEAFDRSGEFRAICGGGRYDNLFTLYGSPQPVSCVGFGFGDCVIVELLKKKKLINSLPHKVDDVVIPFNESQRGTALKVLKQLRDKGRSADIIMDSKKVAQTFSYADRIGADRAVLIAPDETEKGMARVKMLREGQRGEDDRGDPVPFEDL
As to the kind of experiment: Leishmania infantum Histidine tRNA synthetase (LdHisRS). The class given is functional. The arrangement: scale not given: in the data most compounds retested in dose-response had high values. As to conditions: 30 µM.
For `Cc1ncsc1CN1CC[C@H]2OCC[C@@]2(C(=O)NC(C)C)C1`, the Percent Effect came to -0.971%.

As for `O=C(CC1CCCCC1)N1C[C@H]2CC[C@@H]1CN(Cc1cccnc1)C2`, the Percent Effect turned out to be 9.68%.

With `COc1ccc(C2CC(=O)Nc3nc(N4CCOCC4)sc32)cc1` (centres undefined), the Percent Effect stood at 105%. As for `Cc1nc([C@@H]2C[C@@H]3CCN(C(=O)c4ccnnc4)C[C@H]3O2)sc1C`, the Percent Effect was found to be 18.4%. The same measure for `c1cnc(N2CCC3(CC2)CN(CC2CC2)c2ccccc23)nc1`: 70.7%; for `CS(=O)(=O)NC[C@@H]1OC[C@H]2CN(C(=O)c3ccc[nH]3)CC[C@H]21`: -383%; for `O=C(Nc1cccn(CC(F)(F)F)c1=O)c1ccncc1F`: 17.1%. Turning to `CCO[C@@H]1CC[C@H]2[C@H]1OCCN2S(=O)(=O)C1CC1`, the Percent Effect turned out to be 4.17%. The same measure for `CC(C)CN1C[C@@H]2OCC(=O)N(c3ccccc3)[C@@H]2C1`: 21.6%. The same measure for `O=C([C@@H]1C[C@@H]2CCN(C3CCOCC3)C[C@H]2O1)N1CCCC1`: 6.94%; for `CO[C@H]1CN(C(=O)c2ccc[nH]2)[C@@H]2COC[C@H]12`: -140%; for `CCc1c(C(=O)N2CCN(C)[C@@H]3CS(=O)(=O)C[C@@H]32)[nH]c2ccccc12`: 11%. The same measure for `CN(C)C[C@H]1OC[C@@H]2CCN(S(=O)(=O)c3ccc(F)cc3)C[C@@H]21`: -4.59%; for `C(=C\c1ccc(CN2CCCC2)cn1)/c1ccccc1`: 22.6%; for `Cn1cccc1C(=O)N1CCO[C@@H]2CN(Cc3ccco3)C[C@@H]2C1`: 11.8%.

Regarding `Cc1ccc(C(=O)N2[C@@H]3CC[C@H]2CN(C)C(=O)C3)c(=O)[nH]1`, the Percent Effect was 15.9%. The same measure for `Cc1c(CN2CCOCC2)c(O)n(CCO)c(=O)c1C#N`: 47.4%; for `Cc1cc(CNc2ccc3nc(C4CC4)sc3c2)no1`: 27.6%; for `Cc1ccc(S(=O)(=O)N[C@H](CO)C(C)C)cc1N(C)C`: 53%.

In the case of `CC(C)CNc1nc(C(=O)/N=c2\[nH]nc(C(C)(C)C)s2)cs1`, the Percent Effect worked out at 1.91%. As to `CCCn1cc(NC(=O)c2ccc(N(C)CC)cc2)ccc1=O`, the Percent Effect was 31.5%.

With `COc1ccc(-c2nc(CCNCc3ccncc3)co2)cc1`, the Percent Effect stood at 24.5%. With `O=C(Nc1ccccn1)c1csc(NC2CCCC2)n1` the figure was 28.1%. The same measure for `O=C(NCc1cccs1)[C@]12COC[C@H]1CN(c1ncccn1)C2`: 5.26%. The same measure for `COc1ccc(-n2c(CCC(=O)O)nc3ccccc32)cc1CO`: 60%. On to `CO[C@@H]1CN(S(=O)(=O)c2cn(C)cn2)[C@@H]2CCCO[C@@H]21`, for which the Percent Effect is 17.2%. Regarding `O=C(c1ncccn1)N1C[C@@H]2COC[C@]2(c2nnc(C3CC3)o2)C1`, the Percent Effect was determined as 20.6%.

As to `Cc1ccccc1CN1C[C@@H]2CC[C@H](C1)N(CC1CCC1)C2=O`, the Percent Effect worked out at 34.4%.

Turning to `COc1c(C(=O)N2CCC(CSc3ccccc3)C2)c(C)nn1C` (centres undefined), the Percent Effect came to 19.2%.

For the molecule `Cc1cccc(=O)n1CCCNc1nc(N(C)C)nc2c1CCNC2`, the Percent Effect worked out at 35.3%. The same measure for `CC(C)CN1C(=O)CO[C@@H]2CN(C(=O)N(C)C)C[C@H]21`: 8.77%. As to `Cn1cc(-c2c(C#N)c(N)nc3c2CCc2[nH]ccc2-3)cc1C#N`, the Percent Effect came out at 68.4%. The same measure for `c1ccc2c(c1)CCN(c1ncnc3sc4c(c13)CCNC4)C2`: 15.1%. For the molecule `COc1ccc(NC(=O)Cn2nc(C)c(C)cc2=O)cc1`, the Percent Effect is -0.8%. The same measure for `Cn1cnc(S(=O)(=O)N2CCO[C@H]3[C@@H](OCC4CC4)CC[C@@H]32)c1`: -5.26%; for `NC(=O)C1CCCN(Cc2c(-c3ccco3)[nH]c3ncccc23)C1` (centres undefined): 55.6%. Consider `Cc1ccc(C(F)(F)F)cc1NCC(=O)Nc1c(C)nn(C)c1C`, for which the Percent Effect amounted to 17.8%. Take `CN(C)C(=O)c1nc2c(s1)CCCN2Cc1ccccc1`: the Percent Effect turned out to be -245%. The same measure for `CC(C)(C)c1nc2cc(NC(=O)Cn3ccc(=O)[nH]c3=O)ccc2o1`: 14%; for `CC(C(=O)Nc1ccc(Cl)cn1)N1CCc2nn(C)c(=O)cc2C1` (centres undefined): 102%.

For `COc1cccc(C2CC(=O)Nc3nc(N)sc32)c1OC` (centres undefined), the Percent Effect was 91.4%. With `CN(CCOc1ccccc1)C(=O)Nc1cccn(C)c1=O` the figure was 112%; with `CCn1nnc2c1C(COCC(=O)N(C)C)CN(Cc1ccoc1)C2` (centres undefined), 5.66%; with `CN(C)C(=O)N1C[C@@H]2CC[C@H](C1)N(Cc1ccc3nsnc3c1)C2`, 24%. The same measure for `COc1ccnc(N2C[C@@H]3CC[C@H](C2)N(CC2CCC2)C3=O)n1`: 19.4%.

Consider `O=S1(=O)C[C@@H]2[C@H](C1)N(S(=O)(=O)N1CCCC1)CCN2Cc1ccccc1`, for which the Percent Effect came out at 19.2%.

Regarding `Cc1ccc(CN2CC[C@@H]3O[C@@H](C(=O)N4CCN(C)CC4)C[C@@H]32)cc1`, the Percent Effect is 9.62%.

With `Cc1cc(-c2nn(C)c(Cl)c2CN2CCOCC(O)C2)no1` (centres undefined), the Percent Effect is 15.2%. With `Cn1ccc(CN2CCC(CC(=O)NC3CCCC3)CC2)cc1=O` the figure was -8.33%.

Turning to `CC(=O)Nc1ccc2nc(-c3nccn3CC(C)(C)CO)ccc2c1`, the Percent Effect came to 10.6%. For the molecule `CO[C@H]1CCN(C(=O)c2ccsc2)[C@@H]2CN(CC3CC3)C[C@H]12`, the Percent Effect was 5.77%. The same measure for `CNc1nc2c(s1)C(c1c(Cl)cccc1Cl)CC(=O)N2` (centres undefined): 74.3%; for `COCc1nc2cc(NCc3cc[nH]n3)ccc2o1`: 106%. The same measure for `CCC(=O)NCC(=O)Nc1c(C)cnn1Cc1cc(F)ccc1F`: 14.5%.
